High-throughput results deposited in PubChem by National Center for Advancing Translational Sciences (NCATS).
TDP1 cell CPT: growth inhibition of DT40 Tdp1-/-;hTDP1 cells with camptothecin (screen for TDP1 inhibitors); chicken DT40 Tdp1-/-;hTDP1 cells + 20 nM CPT, ATP luminescence, 48 h; Potency, µM (doses to about 46.2 µM), for inactives: at the highest dose activity change, negative = growth inhibition, usual class: inhibitors; 420,000 tested, 12% active; AID 686979; further: nearly all actives have a fitted effect of over 55% in size
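Cell growth measured by CellTiter-Glo luminescence after a minimum 48 h, 37 C compound exposure with 20 nM CPT in Tdp1-knockout DT40 cells stably expressing hTDP1, seeded 400/well; qHTS titration format.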
HT1080NT lethal: kills 2HG-producing HT-1080-NT fibrosarcoma cells. HT-1080-NT fibrosarcoma viability, CellTiter-Glo ATP luminescence, 48 h. Potency, µM (series often up to 46.1 µM), for inactives: top-dose activity, negative = less viability, most hits filed as cytotoxic. 360,000 tested, 1.6% active;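 further: NT is the 2HG producing partner of a matched IDH1 knockdown line; 0% = DMSO-treated cells and -100% = media-only wells without cells; nearly all actives have a fitted effect of over 55% in size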
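HT-1080-NT fibrosarcoma cells (2HG-overproducing), 750 cells/well in RPMI with 5% FBS, dosed after 2 h and incubated 48 h at 37C. CellTiter-Glo luminescence normalized to DMSO and no-cell wells; concentration-response curves fitted and classed.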
HT1080 IDH1KD tx: HT-1080 IDH1 knockdown cell toxicity (counter line); HT-1080 IDH1 knockdown viability, ATP luminescence, 48 h; Potency, µM (titrated, usually from 46.1 µM), for the others: at the top dose activity, negative = toxicity, actives largely listed as cytotoxic; 360,000 tested, 2% active;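 further: 0% = DMSO wells and -100% = cell-free medium wells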
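Viability of IDH1-knockdown HT-1080 fibrosarcoma cells was assessed by CellTiter-Glo after 48 h at 37 °C with titrated compound; concentration-effect curves were classified by fit quality and response size.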
KB-V1 cytotox: KB-V1 MDR subline cytotoxicity. Potency, µM (doses to about 46.1 µM), most hits filed as cytotoxic. 400,000 tested, 3.4% active. AID 1347076. KB-V1 MDR cells viability, CellTiter-Glo, 72 h; further: nearly all actives have a fitted effect of over 60% in size
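qHTS viability screen in drug-selected KB-V1 MDR cells: 72 h compound treatment at 37 degrees C, ATP luminescence end point.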
DT40 TDP1 no CPT: qHTS for Inhibitors of human tyrosyl-DNA phosphodiesterase 1 (TDP1): qHTS in cells in absence of CPT; AID 686978, 2013; 420,000 tested, 15% active; Potency, µM (series often up to 46.2 µM), for inactives: at the highest dose activity change, negative = growth inhibition, actives largely listed as inhibitors; DT40 Tdp1-/- hTDP1 cells, no CPT, ATP luminescence, 48 h; further: nearly all actives have a fitted effect of over 55% in size
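Chicken DT40 Tdp1-/- cells stably complemented with human TDP1 were seeded at 400 cells/well with DMSO in place of 20 nM camptothecin. After compound pinning, cells grew at least 48 hr at 37 °C; viability read by CellTiter-Glo luminescence.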
KB-3-1 tox: KB-3-1 parental cell cytotoxicity; KB-3-1 viability, CellTiter-Glo ATP luminescence, 72 h; Potency, µM (highest dose often 46.1 µM), most hits filed as cytotoxic; 400,000 tested, 1.4% active; AID 1347075; further: nearly all actives have a fitted effect of over 60% in size
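72 h, 37 °C compound treatment of KB-3-1 parental cells; CellTiter-Glo added, 10 min, luminescence read. Data corrected against DMSO-only plates and normalized before curve fitting.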
* = called active by the depositor; [ ] = another dose, or the depositor's remark. Compounds with a hit are over-represented: about 19% of the library has one in this group of screens. The call rests on the fitted dose curve; in most records, active means well fitted curve in the direction sought with a large enough effect; inconclusive means small, poorly fitted or top-dose-only effect, or another doubt; inactive means no such curve, though single readings can be large; an effect the other way counts as inactive or inconclusive. Unless noted, on the % scale 0 is the no-effect control and ±100 the full control effect; potency means the concentration at half of the fitted maximal effect.

How did CSc1nnc(CCNC(=O)c2ccc(-c3cccc(F)c3)cc2)n1-c1ccc(F)cc1 do in these assays?
TDP1 cell CPT: 9%[9.04 µM]; DT40 TDP1 no CPT: -14%

What do the screens show for `COc1c(Cl)cc(Br)c(OC)c1C(=O)NC(=O)Nc1nc(C)cc(C)n1`?
TDP1 cell CPT: -25%; HT1080NT lethal: 5%; HT1080 IDH1KD tx: 12%; KB-V1 cytotox: inconclusive; DT40 TDP1 no CPT: inconclusive; KB-3-1 tox: inconclusive

How did Cc1ccc(Oc2cc(NC(=O)CCCn3nc([N+](=O)[O-])c(Cl)c3C)cc([N+](=O)[O-])c2)cc1 do in these assays?
TDP1 cell CPT: 21µM*; HT1080NT lethal: 15%; HT1080 IDH1KD tx: 8%; KB-V1 cytotox: inconclusive; DT40 TDP1 no CPT: 23µM*; KB-3-1 tox: inactive

What do the screens show for `COc1ccc(NC(=O)Nc2cccc3c2O[C@H](CN(C)C(=O)Nc2c(C)noc2C)[C@@H](C)CN([C@H](C)CO)C3=O)cc1`?
TDP1 cell CPT: 7%; HT1080NT lethal: 11%; HT1080 IDH1KD tx: 9%; KB-V1 cytotox: inactive; DT40 TDP1 no CPT: -2%; KB-3-1 tox: inactive

Results for COc1ccc(CNc2ncnc3ccc(-c4ccc5c(c4)OCO5)cc23)c(OC)c1 ?
TDP1 cell CPT: inconclusive; DT40 TDP1 no CPT: -15%

Results for CCC(=O)N1CCC1(C)C(=O)Nc1ccc(OC)c(OC)c1 (configuration not stated) ?
TDP1 cell CPT: 0%; HT1080NT lethal: 9%; HT1080 IDH1KD tx: 0%; KB-V1 cytotox: inconclusive; DT40 TDP1 no CPT: 1%; KB-3-1 tox: inactive

How did CN(Cc1cc([N+](=O)[O-])ccc1Cl)C(=O)C[n+]1ccccc1 do in these assays?
TDP1 cell CPT: -5%; HT1080NT lethal: 20%; HT1080 IDH1KD tx: 8%; KB-V1 cytotox: inactive; DT40 TDP1 no CPT: -3%; KB-3-1 tox: inactive

How did c1cncc(OC2CCN(Cc3ccc4c(c3)CN(Cc3ccc5c(c3)OCCO5)CCO4)CC2)c1 do in these assays?
TDP1 cell CPT: inconclusive; DT40 TDP1 no CPT: 16µM*

What do the screens show for `c1ccc(C[C@H]2CN=C(Nc3ccccc3)N2CC2CCCC2)cc1`?
TDP1 cell CPT: 10µM*; HT1080NT lethal: inconclusive; HT1080 IDH1KD tx: inconclusive; KB-V1 cytotox: inconclusive; DT40 TDP1 no CPT: 12µM*; KB-3-1 tox: inactive

What do the screens show for `Cc1ccc(NC(=O)Nc2ccc3c(c2)OCO3)c(OC(F)F)c1`?
TDP1 cell CPT: -1%; HT1080NT lethal: -10%; HT1080 IDH1KD tx: -3%; KB-V1 cytotox: inconclusive; DT40 TDP1 no CPT: -14%; KB-3-1 tox: inactive

How did Cn1nc(-c2ccccc2F)c2cc(C(=O)Nc3ccc4c(c3)OCCO4)sc21 do in these assays?
TDP1 cell CPT: inconclusive; HT1080NT lethal: -13%; HT1080 IDH1KD tx: inconclusive; KB-V1 cytotox: inconclusive; DT40 TDP1 no CPT: 21µM*; KB-3-1 tox: inconclusive

How did COc1ccccc1CCNC(=O)C1CCN(c2nnc(-n3cccc3CNc3ccc(C)cc3)s2)CC1 do in these assays?
TDP1 cell CPT: 18µM*; DT40 TDP1 no CPT: 23µM*

How did Cc1ccc(-n2ncc(C(=O)NCCN3CCCC3)c2C2CCN(C(=O)OC(C)(C)C)CC2)cc1C do in these assays?
TDP1 cell CPT: 16µM*; KB-V1 cytotox: inactive; DT40 TDP1 no CPT: inconclusive; KB-3-1 tox: inactive

Results for O=[N+]([O-])c1ccc(S(=O)(=O)c2cccc(C(F)(F)F)c2)nc1 ?
TDP1 cell CPT: 2.6µM*; HT1080NT lethal: 10µM*; HT1080 IDH1KD tx: 7.3µM*; KB-V1 cytotox: inconclusive; DT40 TDP1 no CPT: 0.65µM*; KB-3-1 tox: inconclusive
